Experimental data taken from PubChem BioAssay (Tox21).
The source made the active and inactive calls. Unless noted, the call rests on the fitted dose curve; in most records, active means well fitted curve in the direction sought with a large enough effect in the repeat runs; inconclusive means weak or mixed curves; inactive means no such curve, though single readings can be large; an effect the other way counts as inactive or inconclusive. Non-standard residues stand in square brackets, D forms with d. Residues, ends and D or L forms follow the SMILES beside them. pGlu = O=C1CC[C@@H](C(=O)O)N1

Tests used:
[1] = qHTS assay to identify small molecule antagonists of the thyroid receptor (TR) signaling pathway - cell viability counter screen (AID 743064); further: nearly all actives have a fitted effect of over 50% in size; further: potency means the concentration at half of the fitted maximal effect
Outline: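 GH3.TRE-Luc rat pituitary cells dosed after 4 hr plating, co-stimulated with T3 at 1 nM final, incubated 23.5 h at 37 C. Viability measured in the same wells by CellTiter-Fluor fluorescence after 30 min further at 37 C.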

[2] = test system: thyroid hormone receptor (rat, GH3 cells); experiment: qHTS assay to identify small molecule agonists of the thyroid receptor (TR) signaling pathway (AID 743066; calls by dose curve)
[3] = biological target: Estrogen receptor (Homo sapiens) (UniProt P03372); experiment: qHTS assay to identify small molecule antagonists of the estrogen receptor alpha (ER-alpha) signaling pathway (AID 743069; active means well fitted curve in the direction sought with a large enough effect in the signal ratio in the repeat runs, not every such curve was filed as active; inconclusive means weak or mixed curves, or effect the other way; inactive means no such curve, though single readings can be large or run the other way; the % refers to the signal ratio)
Estrogen receptor (Homo sapiens), sequence (P03372 whole entry, looked up): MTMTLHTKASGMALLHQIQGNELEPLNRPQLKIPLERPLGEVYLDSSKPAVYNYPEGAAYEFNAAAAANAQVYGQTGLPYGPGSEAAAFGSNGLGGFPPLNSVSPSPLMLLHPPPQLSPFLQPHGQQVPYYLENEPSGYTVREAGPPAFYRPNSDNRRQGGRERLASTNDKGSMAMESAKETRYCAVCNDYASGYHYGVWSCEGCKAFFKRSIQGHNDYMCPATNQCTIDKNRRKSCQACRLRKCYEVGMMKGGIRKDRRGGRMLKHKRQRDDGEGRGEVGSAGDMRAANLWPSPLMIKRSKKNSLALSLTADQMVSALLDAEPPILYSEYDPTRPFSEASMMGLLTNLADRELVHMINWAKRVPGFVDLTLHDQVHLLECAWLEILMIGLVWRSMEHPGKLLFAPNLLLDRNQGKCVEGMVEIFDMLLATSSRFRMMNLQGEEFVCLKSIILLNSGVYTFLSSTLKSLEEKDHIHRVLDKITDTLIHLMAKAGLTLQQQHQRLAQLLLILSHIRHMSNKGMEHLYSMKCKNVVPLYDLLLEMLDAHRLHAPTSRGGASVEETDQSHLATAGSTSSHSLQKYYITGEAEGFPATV
Outline: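 Antagonist mode: compounds in DMSO were co-added with 17beta-estradiol to ER-alpha-bla HEK293 cells (2% charcoal-stripped serum) and left 18 h at 37C. Reporter inhibition was measured as FRET fluorescence after 2 h LiveBLAzer substrate at room temperature.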

[4] = qHTS assay to identify small molecule antagonists of the estrogen receptor alpha (ER-alpha) signaling pathway - cell viability counter screen (AID 743074; calls by dose curve;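 further: HEK293 cells carrying ER-alpha-UAS-bla reporter stimulated with 17beta-estradiol; nearly all actives have a fitted effect of over 45% in size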; further: potency means the concentration at half of the fitted maximal effect)
[5] = biological target: Estrogen receptor (Homo sapiens) (UniProt P03372); experiment: qHTS assay to identify small molecule agonists of the estrogen receptor alpha (ER-alpha) signaling pathway (AID 743075; calls by dose curve;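 further: HEK293 GripTite cells with ER-alpha and UAS-driven beta-lactamase reporter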; further: potency means the concentration at half of the fitted maximal effect)
[6] = qHTS assay to identify small molecule antagonists of the estrogen receptor alpha (ER-alpha) signaling pathway using the BG1 cell line (AID 743080; calls by dose curve;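 further: BG1 cells stimulated with 17beta-estradiol alongside compound; nearly all actives have a fitted effect of over 25% in size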)
Outline: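 BG1-Luc-4E2 cells (endogenous full-length ER-alpha, stable 4×ERE-luciferase) were starved 5 days in phenol-red-free medium with 10% charcoal-stripped FBS, plated 24 h, then given compound plus 17beta-estradiol for 21.5 h at 37 C; ONE-Glo luminescence read after 30 min.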

[7] = qHTS assay to identify small molecule antagonists of the estrogen receptor alpha (ER-alpha) signaling pathway using the BG1 cell line - cell viability counter screen (AID 743081);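 further: compound given together with 17beta-estradiol as the ER stimulus; nearly all actives have a fitted effect of over 45% in size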
Aromatase (Homo sapiens) = Aromatase (Homo sapiens) (UniProt P11511); experiment: qHTS assay to identify aromatase inhibitors (AID 743083); further: nearly all actives have a fitted effect of over 55% in size
Aromatase (Homo sapiens), sequence (P11511 whole entry, looked up): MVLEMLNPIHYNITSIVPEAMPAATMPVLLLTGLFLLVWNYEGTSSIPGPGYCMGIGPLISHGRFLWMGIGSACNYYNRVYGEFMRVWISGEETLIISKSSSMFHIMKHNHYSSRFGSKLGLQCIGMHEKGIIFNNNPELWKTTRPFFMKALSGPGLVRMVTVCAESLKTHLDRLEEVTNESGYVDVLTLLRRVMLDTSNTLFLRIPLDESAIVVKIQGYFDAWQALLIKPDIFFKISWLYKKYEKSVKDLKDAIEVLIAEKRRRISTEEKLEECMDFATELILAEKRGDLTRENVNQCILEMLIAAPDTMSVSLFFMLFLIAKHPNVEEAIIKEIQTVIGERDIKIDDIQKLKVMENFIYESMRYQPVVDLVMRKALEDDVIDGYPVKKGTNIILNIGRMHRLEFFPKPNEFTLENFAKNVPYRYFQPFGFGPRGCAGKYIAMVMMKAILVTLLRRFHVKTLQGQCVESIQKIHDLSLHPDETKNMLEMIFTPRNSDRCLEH

[8] = biological target: Estrogen receptor (Homo sapiens) (UniProt P03372); experiment: qHTS assay to identify small molecule agonists of the estrogen receptor alpha (ER-alpha) signaling pathway using the BG1 cell line (AID 743079); conditions: BG1Luc4E2 cells, ERE-luciferase agonist, 22 h; activation: at 70.3 µM (top of the series); further: nearly all actives have a fitted effect of over 20% in size; further: potency means the concentration at half of the fitted maximal effect
[9] = qHTS assay to identify small molecule antagonists of the thyroid receptor (TR) signaling pathway (AID 743065); further: nearly all actives have a fitted effect of over 55% in size; further: potency means the concentration at half of the fitted maximal effect
Outline: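 Antagonism measured as loss of luciferase signal in GH3 cells stably carrying a TRE-luciferase reporter, co-treated with compound and T3 (1 nM final) for 23.5 h at 37 C. Viability was read in the same well by CellTiter-Fluor.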

Measured: Potency

CC1(C)N=C(N)N=C(N)N1c1ccc(Cl)cc1
active: [4] 12 µM
not listed: [8] | [9]
inactive: all other assays above

CC1C(=O)CC2C3(C)CCC2(C(C)C(=O)O)C(=O)C13 (configuration not stated)
not listed: [2] | [9]
inactive: all other assays above

COc1ccc(C[C@@H](C)NC[C@H](O)c2ccc(O)c(NC=O)c2)cc1
not listed: [4] | Aromatase (Homo sapiens) | [9]
inactive: all other assays above

O=C1/C(=C\c2cccs2)CCC/C1=C\c1cccs1
inactive: [1] | [2] | [4] | [7] | Aromatase (Homo sapiens)
active: [8] 26.6 µM

O=C(O)c1cc(O)c2c(c1)[O][Bi][O]2
active: [5] 0.012 µM [inconclusive] | [8] 0.0019 µM
not listed: [3] | [9]
inactive: all other assays above

CCOC(=O)Oc1c(OC)cc(C(=O)O[C@@H]2C[C@@H]3CN4CCc5c([nH]c6cc(OC)ccc56)[C@H]4C[C@@H]3[C@H](C(=O)OC)[C@H]2OC)cc1OC
inactive: [1] | [2] | [4] | [7]

O=C(O)c1ccc(OCCn2ccnc2)cc1
not listed: [1]
inactive: all other assays above

COC(=O)CCC[N+](C)(C)C
inactive: [1] | [4] | [7] | Aromatase (Homo sapiens)

O=[N+]([O-])O[C@@H]1CO[C@H]2[C@@H]1OC[C@@H]2O
not listed: [1] | Aromatase (Homo sapiens)
inactive: all other assays above

CCSc1ccc2c(c1)N(CCCN1CCN(C)CC1)c1ccccc1S2
inactive: [1] | [4] | [7] | Aromatase (Homo sapiens)

NC[C@@H]1O[C@H](O[C@H]2[C@@H](O)[C@H](O[C@@H]3[C@@H](O)[C@H](N)C[C@H](N)[C@H]3O[C@H]3O[C@H](CO)[C@@H](O)[C@H](O)[C@H]3N)O[C@@H]2CO)[C@H](N)[C@@H](O)[C@@H]1O
active: [8] 26.6 µM
not listed: [2] | [3] | [9]
inactive: all other assays above

CCCCOC(=O)C(=O)Nc1cccc(-c2nn[nH]n2)c1
inactive: [1] | [4] | [5] | [8] | [6] | Aromatase (Homo sapiens)

C=C[C@]1(C)C[C@@H](OC(=O)CO)[C@]2(C)[C@H](C)CC[C@]3(CCC(=O)[C@H]32)[C@@H](C)[C@@H]1O
inactive: [1] | [3] | [5] | [8] | [6] | Aromatase (Homo sapiens)

O=C(O)COc1ccc(CCNS(=O)(=O)c2ccccc2)s1
not listed: [1]
inactive: all other assays above

COC1=C(C(=O)O)N2C(=O)[C@@H](NC(=O)[C@H](N)C3=CCC=CC3)[C@H]2SC1
not listed: [2] | [4] | [9]
inactive: all other assays above

CC[C@H](C)[C@H](NC(=O)[C@H](Cc1ccccc1)NC(=O)[C@H](C)NC(=O)[C@H](CC(=O)O)NC(=O)[C@H](CCCCN)NC(=O)[C@H](CO)NC(=O)[C@@H]1CCCN1C(=O)[C@@H]1CCC(=O)N1)C(=O)NCC(=O)N[C@@H](CC(C)C)C(=O)N[C@@H](CCSC)C(N)=O ([pGlu]PSKDAFIGLM-NH2)
inactive: [1] | [4] | [7] | Aromatase (Homo sapiens)

CC(C)Cc1ccc([C@@H](C)C(=O)NS(C)(=O)=O)cc1
not listed: [1]
inactive: all other assays above

COCC(=O)Nc1cc(Sc2ccccc2)ccc1N=C(NC(=O)OC)NC(=O)OC
active: [9] 23.7 µM
not listed: [1]
inactive: all other assays above

FC(F)(F)C(F)(F)C(F)(F)C(F)(F)C(F)(F)C(F)(F)F
not listed: [1]
inactive: all other assays above

CCC(=O)c1ccc2c(c1)N(CCCN1CCN(CCO)CC1)c1ccccc1S2
inactive: [4] | [5] | [8] | [6]
active: [1] 10.6 µM
